Our source for the growth values is PubChem BioAssay (NCI).

Compounds without any hit were thinned out: in the full panel of roughly 83,000, 20% have a hit.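 Values shown are percent growth following 48 h exposure of cells in 96-well plates to a single concentration of compound; below 10 was considered active.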 Values without a mark were called inactive. Calls of active or inactive are those of the source.

Common to all, as to experiment: NCI-60 one-dose screen, 48 h (100 = growth as untreated, 0 = no growth, -100 = all killed)
What all share (settings): 10 µM unless noted

The subject of assay [1] is NCI-H23 lung.
In assay [2] the test system is NCI-H322M lung.
Assay [3] concerns HOP-62 NSCLC.
The test system of assay [4] is NCI-H460 lung.
Assay [5] has as its system HOP-92 NSCLC.
For assay [6], the system named is NCI-H522 lung.
The test system of assay [7] is A549/ATCC NSCLC.
The subject of assay [8] is 786-0 renal.
The test system of assay [9] is COLO 205 colon.
The subject of assay [10] is DU-145 prostate.
Assay [11] deals with K-562 leukemia.
The test system of assay [12] is MALME-3M melanoma.
Assay [13] concerns RXF 393 renal.
In assay [14] the test system is SF-268 CNS.
In assay [15] the test system is SF-295 CNS.
The subject of assay [16] is SF-539 CNS.
Assay [17] relates to UACC-257 melanoma.
Assay [18] deals with M14 melanoma.
The test system of assay [19] is HCT-15 colon.
For assay [20], the system named is MDA-MB-231 breast.

As for `CCn1c(-c2nonc2Nc2ccc(OC)cc2)nc2ccccc21`, the growth was 107% in assay [1]; 105% in [2]; 115% in [3]; 109% in [4]; 134% in assay [5]; 89% in assay [6]. The growth in [7] is 93.5%; in [8], 95.1%; in [9] it was 124%; in assay [10], 113%; in assay [11], 118%; in assay [12] it was 120%. Also, the growth in assay [13] is 120%; in [14] it was 110%; in assay [15], 132%; in [16], 107%; in assay [17] it was 104%; in assay [18], 104%. Besides, the growth in [19] was 97.7%.
In the case of `COc1ccc(-n2c(C(O)c3ccccc3)nn(CN3CCOCC3)c2=S)cc1` (centres undefined), the growth in assay [1] was 99.4%; in [2] it was 104%; in [3], 101%; in assay [4], 111%; in [5] it was 82.6%; in assay [6], 89.9%. Besides, the growth in assay [7] was 103%; in assay [8], 106%; in assay [9], 112%; in assay [10] it was 109%; in assay [11], 110%; in assay [12], 104%. The growth in [20] was 97.6%; in [14] it was 103%; in assay [15] it was 79.7%; in [16], 102%; in [17], 105%; in assay [18] it was 95.2%. For the same compound, the growth in assay [19] is 113%.
Regarding `COC(=O)/C(=C\c1c(C)[nH]c2ccccc12)S(=O)(=O)c1ccccc1`, the growth is 18.6% in assay [1]; 47.5% in assay [2]; 29.8% in assay [3]; -7.04% (active) in assay [4]; 21.5% in [5]; 31.9% in assay [6]. The growth in assay [7] is 23.7%; in assay [8], 48%; in assay [9] it was 31.8%; in [10], -53.4% (active); in assay [11] it was 14.4%; in assay [12] it was 45.8%. Further, the growth is 90% in assay [20]; 2.87% (active) in assay [14]; 16.6% in assay [15]; -24.3% (active) in assay [16]; 29.4% in [17]; 33.7% in [18]. Besides, the growth in assay [19] is 23.8%.
With `COc1ccc(-c2cn3c(C(=O)Nc4ccccc4Cl)c(-c4ccccc4)c4c3n2CCCC4)cc1`, the growth in [1] was 86.8%; in assay [2], 102%; in [3], 88.1%; in [4] it was 75.2%; in assay [5], 64.3%; in [6] it was 76.7%. Moreover, the growth was 85.3% in assay [7]; 90.8% in assay [8]; 77.2% in [9]; 86.2% in assay [10]; 49.8% in assay [11]; 87.3% in [20]. Also, the growth is 109% in [13]; 93.1% in assay [14]; 54.7% in assay [15]; 87% in assay [16]; 91.3% in [17]; 73.6% in [18]. Besides, in [19], the growth is 60.8%.
`Cc1ccc(C(=O)c2oc3ccc4c(C)cc(=O)oc4c3c2C)cc1`: the growth is 40.4% in assay [1]; 63.1% in assay [2]; 61.3% in [3]; 3.14% (active) in [4]; 9.32% (active) in assay [5]; 25.7% in assay [6]. Also, the growth in assay [7] was 14.8%; in [8], 57.3%; in assay [9], -59.7% (active); in assay [10], 64.7%; in assay [11] it was 11.7%; in assay [20], 46.8%. The growth in [13] is 37.2%; in assay [14], 52.1%; in assay [15], 4.06% (active); in assay [16], 46.7%; in [17], -4.34% (active); in assay [18], 42.5%. Also, the growth in assay [19] is 23%.
For the compound `CSc1nc2c(c(=O)[nH]1)N=C1c3ccccc3C(=O)C1C(c1ccc(F)cc1)N2` (centres undefined), the growth is 83.7% in [1]; 92.3% in assay [2]; 63.6% in [3]; 51.7% in [4]; 58.3% in assay [5]; 75.9% in assay [6]. The growth is 56.3% in [7]; 71.5% in [8]; 53.4% in [9]; 103% in [10]; 62.8% in [11]; 56.1% in assay [12]. Further, the growth in [20] was 93.3%; in assay [14], 65.5%; in [15], -29% (active); in assay [16], 68.7%; in assay [17], 79.1%; in assay [18], 43.4%. Further, the growth in [19] was 46.1%.
On to `O=C(c1ccccc1)N(CCc1ccc(Cl)cc1)C(=S)N(C(=O)c1ccccc1)c1ccccc1`, for which the growth in assay [1] was 92.7%; in [2] it was 111%; in assay [3], 118%; in assay [4], 106%; in [5] it was 71%; in assay [6] it was 105%. Moreover, the growth is 97.3% in assay [7]; 97.6% in assay [8]; 150% in [9]; 83.9% in [10]; 58.3% in [11]; 107% in assay [20]. In addition, the growth in [14] was 101%; in [15] it was 109%; in [16], 106%; in [17], 102%; in assay [18] it was 113%; in [19], 93.8%.
For the compound `O=C(Cc1ccccc1)NC(c1ccc(Cl)cc1)c1c(O)ccc2ccccc12` (centres undefined), the growth in assay [1] was 4.5% (active); in assay [2], 15.4%; in assay [3] it was 30.9%; in assay [4] it was 5.44% (active); in [5] it was -19.9% (active); in assay [6], -8.23% (active). The growth is 9.06% (active) in assay [7]; 26% in assay [8]; -38.6% (active) in assay [9]; 33.6% in [10]; 8.85% (active) in assay [11]; -15.7% (active) in [20]. Besides, the growth in [13] is -6.64% (active); in assay [14], 29.2%; in [15] it was -36.4% (active); in assay [16], 40%; in assay [17], -9.13% (active); in assay [18] it was 16.3%. In assay [19], the growth is 15.4%.
On to `CCOc1ccc2nc(C)cc(Nc3ccc(Br)cc3)c2c1`, for which the growth was 95.8% in [1]; 93.9% in [2]; 109% in [3]; 101% in assay [4]; 105% in assay [5]; 107% in assay [6]. Moreover, the growth in assay [7] was 95.2%; in assay [8], 108%; in assay [9], 95.9%; in assay [10] it was 110%; in assay [11], 87.6%; in assay [20], 109%. Besides, the growth was 110% in [13]; 108% in assay [14]; 110% in assay [15]; 103% in assay [16]; 103% in assay [17]; 121% in assay [18]. In addition, the growth in assay [19] is 82.2%.
Take `O=C(CCN1C(=O)c2ccccc2C1=O)Nc1ccc(Cl)cc1`: the growth in assay [1] was 66.4%; in assay [2] it was 82.2%; in assay [3] it was 54.8%; in [4], 44.1%; in [5], 64.3%; in assay [6], 66.3%. Further, the growth was 79.2% in assay [7]; 65.8% in [8]; 118% in assay [9]; 67.2% in [10]; 60.7% in assay [11]; 114% in [20]. The growth was 73.6% in assay [14]; 28.4% in assay [15]; 86.5% in assay [16]; 98.2% in [17]; 92.7% in assay [18]; 61.7% in assay [19].
Turning to `CN(O)c1nc(N(C)O)nc(N2CCOCC2)n1`, the growth in assay [1] is 66%; in assay [2], 35.1%; in assay [3], 34.5%; in [4] it was 8.62% (active); in assay [5] it was 52.4%; in assay [6], 31.4%. The growth in assay [7] is 33%; in assay [8], 21%; in [9] it was 3.87% (active); in assay [10], 38.8%; in assay [11], 9.56% (active); in assay [12] it was 48.5%. For the same compound, the growth in assay [20] is 56%; in [14] it was 29.3%; in [15] it was -30.2% (active); in assay [16], 38%; in assay [17], 30%; in assay [18], 16%. Further, the growth in assay [19] is 22.5%.
On to `CC(=O)n1cc(-c2c[nH]c3ccccc23)c(-c2ccc(Cl)cc2)n1`, for which the growth in assay [1] is 76.2%; in assay [2] it was 83.6%; in [3], 66.3%; in assay [4], 82.3%; in [5], 79.7%; in [6] it was 74.8%. Moreover, the growth in assay [7] is 93.7%; in [8], 78.9%; in assay [9], 92.4%; in assay [10] it was 96.3%; in [11], 94.3%; in assay [12] it was 87.2%. Moreover, the growth was 80.6% in assay [13]; 86.5% in [14]; 75.3% in [15]; 81.7% in assay [16]; 103% in [17]; 76.1% in [18]. Besides, the growth in assay [19] was 80.9%.
Turning to `COc1ccc(/C=C2\N=C(c3ccccc3)N(c3ccc(-c4nc5ccc(C)cc5s4)cc3)C2=O)cc1`, the growth in assay [1] was 87.1%; in assay [2], 60.3%; in assay [3], 99.2%; in [4] it was 89.6%; in assay [5], 82.4%; in assay [6], 67.1%. Further, the growth is 70% in [7]; 91% in [8]; 97.1% in assay [9]; 77.9% in assay [10]; 82.4% in [11]; 94.6% in assay [12]. Moreover, the growth in assay [13] was 99%; in assay [14], 61.1%; in [15], 75.5%; in [16], 93.3%; in assay [17] it was 111%; in [18], 98.9%. For the same compound, in [19], the growth is 82.1%.
Turning to `CCc1ccc(CNCC(O)c2ccccc2)cc1` (centres undefined), the growth in assay [1] is 69.1%; in [2], 75.6%; in assay [3], 76.6%; in assay [4], 77%; in [5], 12.7%; in assay [6], 77.7%. Moreover, the growth in assay [7] is 73.8%; in assay [8], 87.5%; in assay [9], 7.32% (active); in [10], 79.7%; in [11] it was 22%; in [20], 47%. The growth in [13] is 61.6%; in assay [14] it was 90.1%; in assay [16], 86.5%; in [17], 93.1%; in [18], 58.7%; in [19] it was 43.9%.
On to `CC(=O)O[C@@H]1/C=C/C(=O)N[C@@H](C)CCC/C=C/[C@@H]2CCC[C@H]21`, for which the growth in assay [1] was 98.2%; in assay [2], 93.2%; in assay [3] it was 99%; in assay [4], 107%; in assay [5], 92.9%; in assay [6], 37.9%. The growth is 108% in [7]; 101% in [8]; 114% in [9]; 112% in [10]; 102% in assay [11]; 117% in [12]. Moreover, the growth is 122% in [20]; 104% in [14]; 98.6% in [15]; 94% in assay [16]; 101% in assay [17]; 103% in [18]. For the same compound, the growth in assay [19] was 114%.
Turning to `CC(=O)SC1CC(=O)C=C2CCC3C4CCC(=O)OC4(C)CCC3C21C` (centres undefined), the growth in [1] was 111%; in assay [2] it was 120%; in assay [3], 106%; in [4], 115%; in assay [5] it was 97.6%; in [6] it was 92.7%. Besides, the growth in assay [7] is 105%; in assay [8], 101%; in assay [9] it was 116%; in [10], 116%; in assay [11], 103%; in [12], 195%. The growth in [14] was 105%; in [16] it was 94.9%; in assay [17], 100%; in assay [18], 97.7%; in [19], 106%.
